Assay results taken from PubChem BioAssay (NCI).
About 79,000 compounds went through this panel and 15% of them were active in at least one assay; those are over-represented in the sample as a whole. A number with no mark means an inactive call. Activity calls are given as the source filed them. Cut-off read from the data, not from the text of the source: active = growth inhibition above about 70%; inactive = the rest.

Tests used:
[1] = NCI Yeast Anticancer Drug Screen. Data for the rad50 strain (AID 155);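 note: 0% = growth of vehicle-only cultures of the same strain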; settings: S. cerevisiae rad50 strain growth inhibition, hits give high values
How it was run: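 Relative growth inhibition (compound vs vehicle) was measured in yeast with a defined repair-gene alteration.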

[2] = NCI Yeast Anticancer Drug Screen. Data for the mec2-1 strain (AID 157); settings: S. cerevisiae mec2-1 strain, hits give high values
How it was run: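 Mutant yeast (mec2-1) grown with compound; growth inhibition relative to vehicle control reported.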

[3] = NCI Yeast Anticancer Drug Screen. Data for the sgs1 mgt1 strain (AID 161);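 note: 0% = growth of cultures given vehicle only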; settings: S. cerevisiae sgs1 mgt1 strain, hits give high values
How it was run: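 This yeast growth screen uses a strain with defined DNA-repair lesions; compound-treated growth is compared with vehicle-treated growth.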

[4] = NCI Yeast Anticancer Drug Screen. Data for the cln2 rad14 strain (AID 165);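 note: 0% = growth equal to vehicle treated cultures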; settings: S. cerevisiae cln2 rad14 strain, hits give high values
How it was run: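 Readout is yeast growth inhibition versus vehicle-treated controls, using a strain with cln2 and rad14 alterations exposed to compound.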

[5] = NCI Yeast Anticancer Drug Screen. Data for the bub3 strain (AID 167); settings: S. cerevisiae bub3 mutant strain, hits give high values
How it was run: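 Screening used yeast with an engineered genetic alteration affecting cell cycle control. Compound-exposed cultures were compared with vehicle cultures, and reduced growth was taken as inhibition.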

[6] = NCI Yeast Anticancer Drug Screen. Data for the mlh1 rad18 strain (AID 175); settings: S. cerevisiae mlh1 rad18 strain growth inhibition, hits give high values
How it was run: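 Genetically defined yeast (DNA repair-deficient) exposed to compounds; growth inhibition determined relative to vehicle.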

[7] = at 5.0 µM (retest, dose inferred, filed as 0.5)
[8] = at 50.0 µM (retest, dose inferred, filed as 5.0)

Row | SMILES | growth inhibition [1, 7] | growth inhibition [1, 8] | growth inhibition ([1]; at 50.0 µM) | growth inhibition [2, 7] | growth inhibition [2, 8] | growth inhibition ([2]; at 50.0 µM) | growth inhibition [3, 7] | growth inhibition [3, 8] | growth inhibition ([3]; at 50.0 µM) | growth inhibition [4, 7] | growth inhibition [4, 8] | growth inhibition ([4]; at 50.0 µM) | growth inhibition [5, 7] | growth inhibition [5, 8] | growth inhibition ([5]; at 50.0 µM) | growth inhibition [6, 7] | growth inhibition [6, 8] | growth inhibition ([6]; at 50.0 µM)
1 | CS(=O)(=O)OC1COC2C(I)COC12 (stereo not given) | -1% | 55% | 7.85% | 3% | 58% | -11.8% | -1% | 83% (active) | 1.85% | 5% | 30% | 13.7% | -1% | 83% (active) | 77.3% (active) | 2% | 84% (active) | 19.9%
2 | CCOP(=O)(CCCOc1cc(Cl)c(Cl)cc1Cl)OCC | 1% | 99% (active) | 98.7% (active) | 2% | 99% (active) | 98.9% (active) | 14% | 100% (active) | 99% (active) | 7% | 99% (active) | 93.7% (active) | 6% | 99% (active) | 94.2% (active) | 2% | 99% (active) | 98.6% (active)
3 | NC1CCCCC1N.O=S(=O)([O-])CCCN1CCN(CCO)CC1.O=S(=O)([O-])CCCN1CCN(CCO)CC1.[Pt+4] | 8% | 98% (active) | -8.45% | 8% | 99% (active) | -9.95% | 12% | 98% (active) | 23.1% | 44% | 66% | -15.8% | -24% | 97% (active) | -2.7% | 16% | 98% (active) | 24.4%
4 | OC(CCl)COc1c(Cl)c(Cl)c(Cl)c(Cl)c1Cl (stereo not given) | -3% | 7% | -1% | -1% | 10% | 4.55% | -4% | 3% | 93% (active) | 2% | 9% | -32.7% | 0% | 16% | 11.4% | -3% | 5% | 13.6%
5 | Cc1cc(-c2ccccc2)nc2nc3ccccc3n12 | 2% | 30% | 7.95% | 16% | 21% | 5.8% | -11% | 67% | 12.4% | 14% | 43% | -30.7% | 21% | 82% (active) | 29.2% | -6% | 45% | 31.6%
6 | COC(=O)C12Oc3ccc(-c4ccc5c(c4O)C(O)=C4C(=O)CC(C)C(O)C4(C(=O)OC)O5)c(O)c3C(O)=C1C(=O)CC(C)C2O (stereo not given) | 57% | 97% (active) | 90.5% (active) | 61% | 96% (active) | 88.3% (active) | 37% | 98% (active) | 82.5% (active) | 6% | 96% (active) | 91.2% (active) | 53% | 97% (active) | 94.1% (active) | 57% | 97% (active) | 80.8% (active)
7 | O=S(=O)(O)N=Nc1ccc(O)cc1 | 65% | 98% (active) | 91.5% (active) | 1% | 99% (active) | 94.3% (active) | 17% | 98% (active) | 93.2% (active) | -8% | 98% (active) | 91% (active) | -12% | 98% (active) | 92.8% (active) | 37% | 98% (active) | 91.5% (active)
8 | O=C(Nc1ccccc1F)C(Br)C(Br)c1ccccc1 (stereo not given) | 6% | 97% (active) | 98.6% (active) | 8% | 90% (active) | 99% (active) | 23% | 97% (active) | 99.4% (active) | 6% | 36% | 99.1% (active) | -1% | 95% (active) | 99% (active) | 29% | 95% (active) | 98.9% (active)
9 | CC(C)CCCC(C)[C@H]1CCC(C2C[C@@H](O)[C@@H]3CC(O)[C@@H](O)C[C@]3(CO)C2=O)[C@]1(C)CCO (stereo not given in full) | -14% | 99% (active) | 92.5% (active) | -13% | 99% (active) | 92.5% (active) | -6% | 99% (active) | 91.7% (active) | 13% | 98% (active) | 90.2% (active) | 4% | 98% (active) | 91.6% (active) | -10% | 98% (active) | 92% (active)
10 | CCOC(=O)C(Br)C(Br)c1cccc([N+](=O)[O-])c1 (stereo not given) | 97% (active) | 99% (active) | 99.7% (active) | 93% (active) | 100% (active) | 99.8% (active) | 99% (active) | 100% (active) | 99.7% (active) | 92% (active) | 99% (active) | 98% (active) | 98% (active) | 99% (active) | 99.5% (active) | 98% (active) | 99% (active) | 99.6% (active)
